From PubChem BioAssay AID1159580 (chemical genetic matrix, 2015)
The whole screen tested about 5,500 compounds, of which about 2,000 (36%) were called active. Roughly 18% stayed inconclusive and do not appear here. Cut-off read from the data, not from the text of the source: active = normalized growth mostly below about 0.91 (no sharp cut-off); inconclusive = no clear call, values can overlap the other calls; inactive = mostly above about 0.92. The list shows a part of the results.

Assay: chemical genetic growth profiling, strain panel (AID 1159580);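 note: tested at 20 µM; growth read once vehicle control cultures reached saturation at 30 °C; 1 = growth at the plate median or of vehicle wells; lower values mean less growth of the strain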
Conditions: growth OD

Measured: normalized growth

COc1ccc(CCN2CCC(Nc3nc4ccccc4n3Cc3ccc(F)cc3)CC2)cc1
inactive: S. cerevisiae deletion strains, locus YJR066W, strain TOR1, stronger effect = lower value 0.931 | S. cerevisiae deletion strains, locus YKL009W, strain mrt4, stronger effect = lower value 0.99 | S. cerevisiae deletion strains, locus YKL068W, stronger effect = lower value 0.991 | S. cerevisiae deletion strains, locus YKL085W, strain MDH1 (second series), stronger effect = lower value 1.04 | S. cerevisiae deletion strains, locus YKL085W, strain MDH1, stronger effect = lower value 1.04 | S. cerevisiae deletion strains, locus YKL160W, strain elf1, stronger effect = lower value 0.961 | S. cerevisiae deletion strains, locus YKL190W, strain CNB1, stronger effect = lower value 0.992 | S. cerevisiae deletion strains, locus YKR001C, strain vps1, stronger effect = lower value 0.999 | S. cerevisiae deletion strains, locus YKR026C, strain gcn3, stronger effect = lower value 0.945 | S. cerevisiae deletion strains, locus YKR091W, strain srl3, stronger effect = lower value 0.987 | S. cerevisiae deletion strains, locus YLL001W, strain dnm1, stronger effect = lower value 0.954 | S. cerevisiae deletion strains, locus YLL026W, stronger effect = lower value 0.974 | S. cerevisiae deletion strains, locus YLL041C, strain sdh2, stronger effect = lower value 0.969 | S. cerevisiae deletion strains, locus YLR027C, strain aat2, stronger effect = lower value 0.978 | S. cerevisiae deletion strains, locus YLR039C, strain RIC1, stronger effect = lower value 1.19 | S. cerevisiae deletion strains, locus YLR058C, strain SHM2, stronger effect = lower value 0.974 | S. cerevisiae deletion strains, locus YLR102C, strain apc9, stronger effect = lower value 0.991 | S. cerevisiae deletion strains, locus YLR113W, strain HOG1, stronger effect = lower value 0.976 | S. cerevisiae deletion strains, locus YLR221C, strain rsa3, stronger effect = lower value 0.951 | S. cerevisiae deletion strains, locus YLR258W, strain gsy2, stronger effect = lower value 0.962 | S. cerevisiae deletion strains, locus YLR262C, strain YPT6 (second series), stronger effect = lower value 1.05 | S. cerevisiae deletion strains, locus YLR262C, strain YPT6, stronger effect = lower value 1.21 | S. cerevisiae deletion strains, locus YLR268W, strain sec22, stronger effect = lower value 0.969 | S. cerevisiae deletion strains, locus YLR330W, strain CHS5, stronger effect = lower value 0.995 | S. cerevisiae deletion strains, locus YLR342W, strain FKS1 (second series), stronger effect = lower value 0.945 | S. cerevisiae deletion strains, locus YLR342W, strain FKS1, stronger effect = lower value 0.969 | S. cerevisiae deletion strains, locus YLR357W, strain rsc2, stronger effect = lower value 0.986 | S. cerevisiae deletion strains, locus YLR371W, strain rom2, stronger effect = lower value 0.986 | S. cerevisiae deletion strains, locus YLR384C, strain iki3, stronger effect = lower value 1 | S. cerevisiae deletion strains, locus YLR418C, strain cdc73, stronger effect = lower value 0.943 | S. cerevisiae deletion strains, locus YML016C, strain PPZ1, stronger effect = lower value 0.979 | S. cerevisiae deletion strains, locus YML032C, strain rad52, stronger effect = lower value 0.955 | S. cerevisiae deletion strains, locus YML120C, strain ndi1, stronger effect = lower value 0.978 | S. cerevisiae deletion strains, locus YML124C, strain tub3, stronger effect = lower value 0.991 | S. cerevisiae deletion strains, locus YMR078C, strain ctf18, stronger effect = lower value 0.987 | S. cerevisiae deletion strains, locus YMR125W, strain sto1, stronger effect = lower value 0.964 | S. cerevisiae deletion strains, locus YMR129W, stronger effect = lower value 0.995 | S. cerevisiae deletion strains, locus YMR205C, strain PFK2, stronger effect = lower value 0.908 | S. cerevisiae deletion strains, locus YMR223W, strain ubp8, stronger effect = lower value 0.988 | S. cerevisiae deletion strains, locus YMR231W, strain pep5, stronger effect = lower value 0.997 | S. cerevisiae deletion strains, locus YMR263W, strain SAP30, stronger effect = lower value 0.997 | S. cerevisiae deletion strains, locus YMR307W, strain GAS1, stronger effect = lower value 0.894 | S. cerevisiae deletion strains, locus YNL067W, strain RPL9B, stronger effect = lower value 0.982 | S. cerevisiae deletion strains, locus YNL071W, strain lat1, stronger effect = lower value 0.959 | S. cerevisiae deletion strains, locus YNL128W, strain TEP1, stronger effect = lower value 0.984 | S. cerevisiae deletion strains, locus YNL153C, strain GIM3, stronger effect = lower value 1 | S. cerevisiae deletion strains, locus YNL183C, strain NPR1, stronger effect = lower value 0.946 | S. cerevisiae deletion strains, locus YNL209W, strain ssb2, stronger effect = lower value 0.962 | S. cerevisiae deletion strains, locus YNL233W, strain BNI4, stronger effect = lower value 0.959 | S. cerevisiae deletion strains, locus YNL250W, strain rad50, stronger effect = lower value 0.988 | S. cerevisiae deletion strains, locus YNL271C, strain bni1, stronger effect = lower value 0.982 | S. cerevisiae deletion strains, locus YNL298W, strain CLA4, stronger effect = lower value 0.987 | S. cerevisiae deletion strains, locus YNL307C, strain MCK1, stronger effect = lower value 0.969 | S. cerevisiae deletion strains, locus YNL322C, strain KRE1 (second series), stronger effect = lower value 0.991 | S. cerevisiae deletion strains, locus YNR049C, strain mso1, stronger effect = lower value 0.96 | S. cerevisiae deletion strains, locus YNR052C, strain pop2, stronger effect = lower value 0.982 | S. cerevisiae deletion strains, locus YOL006C, strain TOP1, stronger effect = lower value 0.759 | S. cerevisiae deletion strains, locus YOL012C, strain htz1 0.955 | S. cerevisiae deletion strains, locus YOL147C, strain pex11, stronger effect = lower value 0.99 | S. cerevisiae deletion strains, locus YOR061W, strain CKA2, stronger effect = lower value 0.969 | S. cerevisiae deletion strains, locus YOR069W, strain VPS5, stronger effect = lower value 0.993 | S. cerevisiae deletion strains, locus YOR070C, strain gyp1, stronger effect = lower value 0.944 | S. cerevisiae deletion strains, locus YOR080W, strain dia2, stronger effect = lower value 1 | S. cerevisiae deletion strains, locus YOR083W, strain WHI5, stronger effect = lower value 0.927 | S. cerevisiae deletion strains, locus YOR106W, strain vam3, stronger effect = lower value 0.969 | S. cerevisiae deletion strains, locus YOR136W, strain idh2, stronger effect = lower value 0.98 | S. cerevisiae deletion strains, locus YOR144C, strain elg1, stronger effect = lower value 0.986 | S. cerevisiae deletion strains, locus YOR184W, strain ser1, stronger effect = lower value 0.953 | S. cerevisiae deletion strains, locus YOR231W, strain MKK1, stronger effect = lower value 0.973 | S. cerevisiae deletion strains, locus YOR265W, strain rbl2, stronger effect = lower value 0.993 | S. cerevisiae deletion strains, locus YOR316C, strain cot1, stronger effect = lower value 0.994 | S. cerevisiae deletion strains, locus YPL051W, strain arl3, stronger effect = lower value 0.968 | S. cerevisiae deletion strains, locus YPL078C, strain atp4, stronger effect = lower value 0.975 | S. cerevisiae deletion strains, locus YPL106C, strain sse1, stronger effect = lower value 0.894 | S. cerevisiae deletion strains, locus YPL240C, strain hsp82, stronger effect = lower value 0.986 | S. cerevisiae deletion strains, locus YPL241C, strain CIN2, stronger effect = lower value 0.992 | S. cerevisiae deletion strains, locus YPL256C, strain CLN2, stronger effect = lower value 0.982 | S. cerevisiae deletion strains, locus YPR119W, strain clb2, stronger effect = lower value 0.988 | S. cerevisiae deletion strains, locus YPR141C, strain kar3, stronger effect = lower value 0.991 | S. cerevisiae deletion strains, locus YPR163C, strain tif3, stronger effect = lower value 0.988 | S. cerevisiae deletion strains, locus YPR167C, strain met16, stronger effect = lower value 0.976 | S. cerevisiae deletion strains, strain wtn01, stronger effect = lower value 0.974 | S. cerevisiae strains, strain wild type, stronger effect = lower value 0.986
active: S. cerevisiae deletion strains, locus YLR320W, strain mms22, stronger effect = lower value 0.85 | S. cerevisiae deletion strains, locus YLR370C, strain arc18, stronger effect = lower value 0.892 | S. cerevisiae deletion strains, locus YMR058W, strain fet3, stronger effect = lower value 0.865 | S. cerevisiae deletion strains, locus YOR001W, strain rrp6, stronger effect = lower value 0.881 | S. cerevisiae deletion strains, locus YOR270C, strain vph1, stronger effect = lower value 0.607 | S. cerevisiae deletion strains, locus YOR290C, strain snf2, stronger effect = lower value 0.633
